Measurements as given in PubChem BioAssay AID624202 (National Center for Advancing Translational Sciences (NCATS), 2012).
The campaign covered roughly 380,000 compounds. About 4,000 (1.1%) were called active. Entries that show only a call come without a potency. Another 3% or so got no clear call; they are omitted. Calls come from the whole dose curve; as a rule, active = well fitted activation curve with a large enough effect; inconclusive = small, poorly fitted or top-dose-only effect; inactive = no such curve, though single readings can be large or run the other way. The full list was thinned out, with actives kept by preference.

experiment: qHTS Assay to Identify Small Molecule Activators of BRCA1 Expression; conditions: MCF7-BRCA1-FFLuc reporter, luminescence, 48 h; series mostly up to 46.1 µM; note: nearly all actives have a fitted effect of over 80% in size
Outline: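 Cells: MCF7-BRCA1-FFLuc, 2000/well. Exposure: 48 h, 37 °C, 5% CO2. Read: luminescence, 15 min post-substrate. Controls: genistein 10 microM (maximal activation), DMSO (neutral).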
Potency is the fitted concentration of half-maximal effect.

Compound | Potency
Cc1cc2c(cc1C)C(c1cccc(OC(C)C)c1)CC(=O)N2 (stereo unspecified) | inactive
Cn1c(=O)c2c(nc(NCCc3ccccc3)n2Cc2ccccc2Br)n(C)c1=O | inactive
CCc1nn(CCCC(=O)NCc2ccccc2OC)c(=O)c2cc3occc3n12 | inactive
Cc1ccccc1-n1c(C)cc(/C=N/NC(=O)c2ccc(CN3CCOCC3)cc2)c1C | inactive
N/C(=N\OC(=O)CC1CCCCC1)c1ccccc1 | inactive
O=C(Nc1ccc(Cl)cc1)c1cnn2c1NC(=C1CC1)C=C2C(F)F | inactive
O=C(c1ccco1)N(Cc1cccs1)c1ccc(O)cc1 | inactive
CC1CN(C(=O)c2cc(COc3c(F)cccc3F)on2)CCN1C (stereo unspecified) | inactive
Cc1ccc(-c2nc3ccccn3c2Nc2ccc(F)cc2)o1 | inactive
COc1ccc(-c2noc(CSc3nc4ccc(C)cc4[nH]3)n2)cc1 | inactive
O=C(Nc1ccc2ccccc2c1)Nc1ccc2snnc2c1 | inactive
Cc1cccc(OCC(O)Cn2c(=N)n(CCN3CCOCC3)c3ccccc32)c1 (stereo unspecified) | inactive
CN(CCOc1ccc(CC2SC(=O)NC2=O)cc1)c1ccccn1 (stereo unspecified) | inactive
CSc1ccc(/C=C2\NC(=O)NC2=O)cc1 | inactive
CCOc1ccc(NC(=O)Nc2cc(C)on2)cc1 | 7.94 µM (active)
COc1ccc(NC(=O)Nc2ccc3nsnc3c2)cc1 | 2.51 µM (active)

Compound | Potency
Cc1oc2ncn(CC(C)C)c(=O)c2c1C(=O)N1CCN(c2ccccc2F)CC1 | inactive
CCS(=O)(=O)n1nc(-c2ccccc2)nc1SCc1ccccc1 | 3.98 µM (active)
O=C(c1cnn2ccccc12)N1CCc2ccccc21 | 3.16 µM (active)
O=C1O/C(=C\c2ccc(O)cc2)C(O)=C1c1ccc(O)cc1 | inactive
COc1cccc(Nc2ncccc2C(=O)O)c1 | 11.2 µM (active)
COc1ccc(Nc2ncc(C(=O)N3CCN(c4ccccc4OC)CC3)c3ccccc23)cc1 | inactive
CCc1nn(CC(=O)NCC(C)c2ccccc2)c(=O)c2cc3occc3n12 (stereo unspecified) | inactive
O=C(Cc1cccc2ccccc12)Nc1ccc2oc(-c3ccccc3)nc2c1 | 11.2 µM (active)
CCOC(=O)CSc1nnc(CNc2ccc(F)cc2)o1 | inactive
CCOC(=O)CC1(NC(=O)c2cc(COc3cncc(Cl)c3)on2)CCCCC1 | inactive
COc1ccc2cc(-c3nc(Cl)c4c5c(sc4n3)CC(C)CC5)c(=O)oc2c1 (stereo unspecified) | inactive
CC(C)c1ccc(NC(=O)Cn2ncc3ccccc32)cc1 | 10 µM (active)
OC(COc1ccc2ccccc2c1)Cn1cncn1 (stereo unspecified) | inactive
Cc1ccc(C(=O)O/N=C(\N)c2ccccn2)cc1Cl | inactive
COc1ccc(CCNC(=O)CCCn2c(=O)c3ccccc3n(Cc3ccc(C)cc3)c2=O)cc1OC | inactive
